Data on 17 sequences can be found in paper PMC7862700, “An all-to-all approach to the identification of sequence-specific readers for epigenetic DNA modifications on cytosine”.

Holding throughout (assay): DAPPL (digital affinity profiling via proximity ligation, sequencing); 10 mM Tris-HCl pH 7.5, 50 mM NaCl, 1 mM DTT, 4% glycerol, room temperature, 30 min; GST-TFs on glutathione beads, 16-mer random dsDNA library, 0.1% formaldehyde crosslink after washing; high values mean tight binding
Assay [1] has as its target T1, SPIC (Homo sapiens, UniProt Q8N5J4 1-248).
T1 sequence: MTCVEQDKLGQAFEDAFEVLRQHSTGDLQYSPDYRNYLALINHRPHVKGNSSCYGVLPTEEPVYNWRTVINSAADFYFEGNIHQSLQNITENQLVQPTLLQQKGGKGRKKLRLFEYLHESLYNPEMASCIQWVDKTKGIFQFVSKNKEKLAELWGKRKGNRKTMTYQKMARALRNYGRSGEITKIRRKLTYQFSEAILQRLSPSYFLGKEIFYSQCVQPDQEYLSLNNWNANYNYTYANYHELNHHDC
The settings on record: protein: recombinant; tags: N-terminal GST; dsDNA, one strand shown. The essentials:
(§1)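 Human transcription factors carrying a GST fusion were produced in yeast, bound to glutathione beads, tagged with DNA barcodes and pooled together with a tag-only sample. Each pool was held with 200 nmole of a random double-stranded 16-mer DNA library in Tris/NaCl/DTT/glycerol buffer for 30 min at room temperature, then washed, crosslinked in 0.1% formaldehyde, proximity-ligated with BsaI/T4 ligase (1 h, 37 °C), PCR-amplified and sequenced on an Illumina NextSeq500. Binding signal is the read frequency of each hexamer for a given factor divided by its frequency in the tag-only sample.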

Assay [2] concerns the target HSF1 (Homo sapiens, UniProt Q00613 1-529). The settings on record: protein: recombinant; tags: N-terminal GST; chain copies: 3; dsDNA, one strand shown. An outline of the steps: as §1
For assay [3], the target named is CRX (Homo sapiens, UniProt O43186 1-299). The settings on record: protein: recombinant; tags: N-terminal GST; dsDNA, one strand shown. The essentials: as §1
For assay [4], the target named is T2, ERF (Homo sapiens, UniProt P50548 1-548).
T2 sequence: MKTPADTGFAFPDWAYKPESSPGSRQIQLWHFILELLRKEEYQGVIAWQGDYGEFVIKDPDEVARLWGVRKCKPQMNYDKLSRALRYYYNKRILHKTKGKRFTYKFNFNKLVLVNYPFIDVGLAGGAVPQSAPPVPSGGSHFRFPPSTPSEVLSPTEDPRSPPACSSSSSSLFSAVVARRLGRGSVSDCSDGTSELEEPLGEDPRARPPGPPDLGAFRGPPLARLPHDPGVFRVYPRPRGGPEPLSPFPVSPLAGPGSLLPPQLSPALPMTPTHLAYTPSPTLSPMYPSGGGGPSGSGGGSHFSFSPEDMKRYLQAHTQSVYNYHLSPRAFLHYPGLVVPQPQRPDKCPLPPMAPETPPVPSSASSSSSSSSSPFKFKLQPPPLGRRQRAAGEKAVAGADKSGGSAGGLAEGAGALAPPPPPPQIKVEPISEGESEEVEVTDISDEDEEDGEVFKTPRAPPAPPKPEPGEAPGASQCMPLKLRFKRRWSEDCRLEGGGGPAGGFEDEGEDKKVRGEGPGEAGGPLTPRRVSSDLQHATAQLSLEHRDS
The settings on record: protein: recombinant; tags: N-terminal GST; dsDNA, one strand shown. An outline of the steps: as §1

The target in assay [5] is T3, ETV7 (Homo sapiens, UniProt Q9Y603 1-341).
T3 sequence: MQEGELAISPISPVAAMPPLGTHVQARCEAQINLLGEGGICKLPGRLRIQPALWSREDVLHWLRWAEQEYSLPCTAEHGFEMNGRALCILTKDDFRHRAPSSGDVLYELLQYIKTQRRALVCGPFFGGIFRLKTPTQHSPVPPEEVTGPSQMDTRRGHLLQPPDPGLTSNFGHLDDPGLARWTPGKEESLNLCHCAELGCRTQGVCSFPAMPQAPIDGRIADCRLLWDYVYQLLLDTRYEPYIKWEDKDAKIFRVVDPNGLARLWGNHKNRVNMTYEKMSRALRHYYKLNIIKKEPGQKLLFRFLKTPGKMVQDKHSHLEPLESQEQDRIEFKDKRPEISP
The conditions noted are these: protein: recombinant; tags: N-terminal GST; dsDNA, one strand shown. The essentials:
as §1

Assay [6] concerns the target SPIB (Homo sapiens, UniProt Q01892 1-262). The settings on record: protein: recombinant; tags: N-terminal GST; dsDNA, one strand shown. An outline of the steps:
as §1

Assay [7] concerns the target T4, EHF (Homo sapiens, UniProt Q9NZC4 1-300).
T4 sequence: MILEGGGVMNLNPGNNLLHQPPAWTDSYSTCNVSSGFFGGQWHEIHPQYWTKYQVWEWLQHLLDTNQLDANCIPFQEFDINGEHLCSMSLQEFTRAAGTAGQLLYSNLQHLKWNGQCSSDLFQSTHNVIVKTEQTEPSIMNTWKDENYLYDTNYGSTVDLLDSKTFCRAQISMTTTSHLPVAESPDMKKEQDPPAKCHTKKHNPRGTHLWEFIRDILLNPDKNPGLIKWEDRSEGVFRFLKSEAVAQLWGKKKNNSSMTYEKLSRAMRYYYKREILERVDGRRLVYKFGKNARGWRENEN
The conditions noted are these: protein: recombinant; tags: N-terminal GST; dsDNA, one strand shown. An outline of the steps:
as §1

Assay [8] deals with T5, ETV3L (Homo sapiens, UniProt Q6ZN32 1-361).
T5 sequence: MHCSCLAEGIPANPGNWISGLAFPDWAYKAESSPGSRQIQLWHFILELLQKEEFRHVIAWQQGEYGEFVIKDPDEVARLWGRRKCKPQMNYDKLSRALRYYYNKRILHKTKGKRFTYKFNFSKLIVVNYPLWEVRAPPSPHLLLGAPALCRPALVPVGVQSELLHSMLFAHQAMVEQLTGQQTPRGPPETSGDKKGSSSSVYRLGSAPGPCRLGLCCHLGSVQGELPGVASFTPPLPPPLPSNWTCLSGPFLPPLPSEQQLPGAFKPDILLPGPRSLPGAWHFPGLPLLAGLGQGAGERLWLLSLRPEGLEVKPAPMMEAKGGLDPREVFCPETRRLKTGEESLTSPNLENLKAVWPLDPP
The settings on record: protein: recombinant; tags: N-terminal GST; dsDNA, one strand shown. An outline of the steps:
as §1

The target of assay [9] is T6, SPDEF (Homo sapiens, UniProt O95238 1-335).
T6 sequence: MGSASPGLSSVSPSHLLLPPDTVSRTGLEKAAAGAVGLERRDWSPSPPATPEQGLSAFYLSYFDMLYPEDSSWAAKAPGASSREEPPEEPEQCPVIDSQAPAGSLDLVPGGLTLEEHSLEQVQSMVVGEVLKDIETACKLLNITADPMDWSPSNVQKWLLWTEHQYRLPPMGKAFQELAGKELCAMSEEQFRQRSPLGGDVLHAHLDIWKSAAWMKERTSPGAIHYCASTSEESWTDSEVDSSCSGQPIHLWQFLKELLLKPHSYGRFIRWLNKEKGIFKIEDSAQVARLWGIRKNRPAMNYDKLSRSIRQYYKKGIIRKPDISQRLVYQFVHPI
The settings on record: protein: recombinant; tags: N-terminal GST; dsDNA, one strand shown. The essentials: as §1

For assay [10], the target named is T7, ELK3 (Homo sapiens, UniProt P41970 1-407).
T7 sequence: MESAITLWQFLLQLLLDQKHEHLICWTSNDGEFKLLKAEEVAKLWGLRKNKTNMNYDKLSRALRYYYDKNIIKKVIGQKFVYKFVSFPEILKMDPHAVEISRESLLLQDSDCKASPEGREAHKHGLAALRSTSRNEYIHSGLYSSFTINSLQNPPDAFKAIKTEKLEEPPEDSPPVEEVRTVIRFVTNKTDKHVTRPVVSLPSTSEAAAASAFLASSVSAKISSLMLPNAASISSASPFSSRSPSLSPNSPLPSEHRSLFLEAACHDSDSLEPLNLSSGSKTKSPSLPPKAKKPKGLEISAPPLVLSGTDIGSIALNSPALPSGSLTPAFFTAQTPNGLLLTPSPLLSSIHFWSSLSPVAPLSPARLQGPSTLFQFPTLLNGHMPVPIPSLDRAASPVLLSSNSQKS
The settings on record: protein: recombinant; tags: N-terminal GST; dsDNA, one strand shown. The essentials: as §1

Assay [11] has as its target T8, ELF5 (Homo sapiens, UniProt Q9UKW6-2 1-255).
T8 sequence: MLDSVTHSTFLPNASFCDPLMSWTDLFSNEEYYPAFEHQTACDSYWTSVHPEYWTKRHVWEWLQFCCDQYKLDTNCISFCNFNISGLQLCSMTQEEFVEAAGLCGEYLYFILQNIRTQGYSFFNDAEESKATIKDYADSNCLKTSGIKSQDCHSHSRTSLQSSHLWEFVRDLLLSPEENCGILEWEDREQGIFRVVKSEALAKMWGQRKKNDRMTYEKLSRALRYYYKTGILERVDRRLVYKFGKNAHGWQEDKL
The settings on record: protein: recombinant; tags: N-terminal GST; dsDNA, one strand shown. An outline of the steps: as §1

Assay [12] has as its target T9, ETV3 (Homo sapiens, UniProt P41162-2 1-143).
T9 sequence: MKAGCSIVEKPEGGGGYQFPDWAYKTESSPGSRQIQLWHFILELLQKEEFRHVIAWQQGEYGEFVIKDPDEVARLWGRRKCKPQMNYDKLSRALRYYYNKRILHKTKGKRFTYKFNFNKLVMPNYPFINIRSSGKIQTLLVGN
The conditions noted are these: protein: recombinant; tags: N-terminal GST; dsDNA, one strand shown. An outline of the steps:
as §1

For assay [13], the target named is ETV6 (Homo sapiens, UniProt P41212 1-452). The settings on record: protein: recombinant; tags: N-terminal GST; dsDNA, one strand shown. An outline of the steps: as §1
ETV6, sequence (P41212 whole entry): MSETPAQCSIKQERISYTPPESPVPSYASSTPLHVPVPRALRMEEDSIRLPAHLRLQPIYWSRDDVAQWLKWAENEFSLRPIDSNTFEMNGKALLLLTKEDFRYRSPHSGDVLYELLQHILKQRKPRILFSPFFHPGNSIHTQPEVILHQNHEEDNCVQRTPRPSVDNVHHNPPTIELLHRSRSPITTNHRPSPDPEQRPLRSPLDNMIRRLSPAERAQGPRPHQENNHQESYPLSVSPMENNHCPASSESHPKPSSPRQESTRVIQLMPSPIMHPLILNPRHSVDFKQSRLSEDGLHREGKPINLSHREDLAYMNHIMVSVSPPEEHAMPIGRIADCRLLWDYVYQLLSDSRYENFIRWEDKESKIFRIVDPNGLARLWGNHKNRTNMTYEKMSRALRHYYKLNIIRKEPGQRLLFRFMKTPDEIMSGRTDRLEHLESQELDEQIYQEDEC

SPIB, sequence (Q01892 whole entry): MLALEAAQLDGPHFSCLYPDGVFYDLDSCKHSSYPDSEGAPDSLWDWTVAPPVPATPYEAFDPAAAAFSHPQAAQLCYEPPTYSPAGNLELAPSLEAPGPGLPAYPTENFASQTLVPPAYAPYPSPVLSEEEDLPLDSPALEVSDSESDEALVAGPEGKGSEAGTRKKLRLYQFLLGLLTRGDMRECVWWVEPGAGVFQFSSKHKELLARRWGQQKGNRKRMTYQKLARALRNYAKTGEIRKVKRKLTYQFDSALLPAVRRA
HSF1, sequence (Q00613 whole entry): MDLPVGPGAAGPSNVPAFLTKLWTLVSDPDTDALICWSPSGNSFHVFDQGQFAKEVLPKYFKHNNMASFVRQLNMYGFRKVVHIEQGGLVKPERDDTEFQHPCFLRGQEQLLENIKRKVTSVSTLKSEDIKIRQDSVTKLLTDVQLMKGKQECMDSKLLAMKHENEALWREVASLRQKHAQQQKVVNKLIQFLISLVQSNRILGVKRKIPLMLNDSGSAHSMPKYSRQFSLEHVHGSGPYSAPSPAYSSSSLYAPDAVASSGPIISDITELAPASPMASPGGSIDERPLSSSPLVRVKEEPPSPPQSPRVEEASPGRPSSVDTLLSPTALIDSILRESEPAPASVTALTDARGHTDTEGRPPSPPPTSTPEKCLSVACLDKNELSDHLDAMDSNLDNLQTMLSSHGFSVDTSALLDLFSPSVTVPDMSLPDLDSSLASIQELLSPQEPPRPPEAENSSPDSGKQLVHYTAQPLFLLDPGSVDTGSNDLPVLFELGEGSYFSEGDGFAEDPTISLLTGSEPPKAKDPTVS
CRX, sequence (O43186 whole entry): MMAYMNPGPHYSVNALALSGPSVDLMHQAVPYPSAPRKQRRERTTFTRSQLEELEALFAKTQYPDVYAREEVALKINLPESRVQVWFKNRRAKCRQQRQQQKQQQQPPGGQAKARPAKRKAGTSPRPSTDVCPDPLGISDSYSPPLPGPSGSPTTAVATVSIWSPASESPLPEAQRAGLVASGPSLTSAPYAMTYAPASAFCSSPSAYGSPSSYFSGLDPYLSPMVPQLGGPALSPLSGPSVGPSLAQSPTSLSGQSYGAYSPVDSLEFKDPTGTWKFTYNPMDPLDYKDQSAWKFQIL

For the sequence CTAGGG, the binding signal in assay [1] was 1.07 fold enrichment (6-mer frequency, TF over GST control).
Take GGAATA: the binding signal in [2] was 1.44 fold enrichment (6-mer frequency, TF over GST control); in assay [3], 1.02 fold enrichment (6-mer frequency, TF over GST control); in assay [4], 1.02 fold enrichment (6-mer frequency, TF over GST control).
Consider TTAGTC, for which the binding signal is 1.17 fold enrichment (6-mer frequency, TF over GST control) in assay [2] and 1.57 fold enrichment (6-mer frequency, TF over GST control) in assay [3].
On to CAGAAA, for which the binding signal in assay [2] is 1.99 fold enrichment (6-mer frequency, TF over GST control); in assay [3] it was 1.07 fold enrichment (6-mer frequency, TF over GST control); in assay [5], 1.02 fold enrichment (6-mer frequency, TF over GST control).
GAATCA: the binding signal is 1.03 fold enrichment (6-mer frequency, TF over GST control) in assay [6]; 1.06 fold enrichment (6-mer frequency, TF over GST control) in [2]; 1.04 fold enrichment (6-mer frequency, TF over GST control) in assay [3].
As for TAAGAG, the binding signal in assay [2] was 1.19 fold enrichment (6-mer frequency, TF over GST control); in assay [3] it was 1.46 fold enrichment (6-mer frequency, TF over GST control).
On to AGCGAA, for which the binding signal in assay [7] was 1.06 fold enrichment (6-mer frequency, TF over GST control); in [2] it was 1.02 fold enrichment (6-mer frequency, TF over GST control).
With AGACTA, the binding signal is 1.06 fold enrichment (6-mer frequency, TF over GST control) in [2] and 1.02 fold enrichment (6-mer frequency, TF over GST control) in assay [3].
GGATTC: the binding signal was 1.13 fold enrichment (6-mer frequency, TF over GST control) in assay [2]; 1.15 fold enrichment (6-mer frequency, TF over GST control) in [3]; 1.02 fold enrichment (6-mer frequency, TF over GST control) in assay [8]; 1.07 fold enrichment (6-mer frequency, TF over GST control) in [9].
Regarding GAGATT, the binding signal in assay [2] was 1.25 fold enrichment (6-mer frequency, TF over GST control); in [3] it was 1.57 fold enrichment (6-mer frequency, TF over GST control).
For the sequence TGCGAG, the binding signal in assay [6] was 1.03 fold enrichment (6-mer frequency, TF over GST control); in assay [2] it was 1.15 fold enrichment (6-mer frequency, TF over GST control).
In the case of CCAAGA, the binding signal was 1.03 fold enrichment (6-mer frequency, TF over GST control) in assay [2] and 1.01 fold enrichment (6-mer frequency, TF over GST control) in assay [4].
In the case of GTGCTG, in assay [1], the binding signal is 1.05 fold enrichment (6-mer frequency, TF over GST control).
TTAGAC: the binding signal in assay [2] was 1.1 fold enrichment (6-mer frequency, TF over GST control); in assay [3], 1.44 fold enrichment (6-mer frequency, TF over GST control).
CAGAAC: the binding signal was 1.62 fold enrichment (6-mer frequency, TF over GST control) in [2] and 1.03 fold enrichment (6-mer frequency, TF over GST control) in assay [5].
In the case of TTCGTG, the binding signal in assay [6] was 1.04 fold enrichment (6-mer frequency, TF over GST control); in assay [2], 1.1 fold enrichment (6-mer frequency, TF over GST control).
In the case of GGAAAG, the binding signal in assay [10] is 1 fold enrichment (6-mer frequency, TF over GST control); in [2], 1.29 fold enrichment (6-mer frequency, TF over GST control); in assay [5], 1.06 fold enrichment (6-mer frequency, TF over GST control); in assay [11], 1.12 fold enrichment (6-mer frequency, TF over GST control); in [12], 1 fold enrichment (6-mer frequency, TF over GST control); in assay [13] it was 1.06 fold enrichment (6-mer frequency, TF over GST control).
